PubChem BioAssay AID2733 (National Center for Advancing Translational Sciences (NCATS), 2010)
Inconclusive results are not listed. Activity calls are given as the source filed them. The call rests on the fitted dose curve; in most records, active means well fitted inhibition curve with a large enough effect; inconclusive means small, poorly fitted or top-dose-only effect; inactive means flat fitted curve, though single readings scatter.

experiment: High Content Assay for Compounds that inhibit the Assembly of the Perinucleolar Compartment: PC3M Cytotoxicity; details: PC3M cells, ATPLite luminescence viability, 24 h; series mostly up to 46.1 µM; activity change, negative = cytotoxicity: at the top concentration
In short: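 PC3M-GFP cells (2000/well) adhered 4 h, then given 23 nl of compound stock in duplicate. After 24 h at 37 C, ATP measured by ATPLite luminescence; camptothecin positive control, DMSO negative.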

SMILES	Potency	activity change, negative = cytotoxicity
CSc1nc(-c2ccc(C)cc2)nc(C(Cl)Cl)n1	31.6 µM (active)	–
COc1ccc2nc3sc(C(=O)NCCCN4CCc5ccccc5C4)cc3cc2c1	31.6 µM (active)	–
O=C1C(Nc2ccccc2)=C/C(=N/S(=O)(=O)c2cccs2)c2ccccc21	15.8 µM (active)	–
COc1cccc(CNc2cccc3cccnc23)c1O	–	-0.123% (inactive)
N=c1c2c(-c3ccccc3)c(-c3ccccc3)n(Cc3ccccc3)c2ncn1CCCO	–	-10.9% (inactive)
Cc1ccc(NC(=S)NCCc2ccc(S(N)(=O)=O)cc2)cc1C	–	14.6% (inactive)
CC12CCC(C(=O)NC(c3ccccc3)c3ccccc3)(OC1=O)C2(C)C (configuration not stated)	–	-16.5% (inactive)
Cc1c(NC(=O)COC(=O)c2cc(-c3ccc(-c4ccccc4)cc3)nc3ccccc23)c(=O)n(-c2ccccc2)n1C	5.01 µM (active)	–
C=CCNC(=S)N/N=C(\C)c1ccccn1	6.31 µM (active)	–
O=C(NCc1ccco1)C1CCN(Cc2ccc(F)cc2)CC1	–	-8.55% (inactive)
Cc1c(C#N)c(N)nc2c3c(sc12)NC(=O)CC3c1ccc(F)cc1 (configuration not stated)	–	-15.1% (inactive)
Nc1cccc(-c2nc3ccc(N)cc3s2)c1	25.1 µM (active)	–
CCOC(=O)NC1(Nc2ccc(C)cc2)Oc2ccccc2O1	–	-5.34% (inactive)
O=C(Nc1ccc(NC(=O)C2CC2)cn1)c1ccccc1Cl	28.2 µM (active)	–
CCOC(=O)Cn1c(-c2nonc2NC(=O)c2ccccc2F)nc2ccccc21	4.47 µM (active)	–
CC(=O)c1ccc(-n2c(SCC(=O)c3c[nH]c4ccccc34)nc3ccccc3c2=O)cc1	–	-0.271% (inactive)
CCN=c1scc(-c2ccccc2)n1/N=C/c1ccccn1	10 µM (active)	–
C/C(N)=C(/C#N)C(=O)COC(=O)c1cc(C)n(-c2ccc(F)cc2)c1C	12.6 µM (active)	–
COc1ccc(CN2CCC(C(=O)NCCc3ccc(OC)c(OC)c3)CC2)c(OC)c1	–	-5.79% (inactive)
CCCNC1=C(N(C(C)=O)c2cccc(F)c2)C(=O)c2ccccc2C1=O	11.2 µM (active)	–
CCN(CC)c1ccc(N=Cc2ccccc2[N+](=O)[O-])cc1	–	11.6% (inactive)
Cc1cccc(NC2=C/C(=N/S(=O)(=O)c3cccs3)c3ccccc3C2=O)c1	15.8 µM (active)	–
